Source: paper PMC7862700, “An all-to-all approach to the identification of sequence-specific readers for epigenetic DNA modifications on cytosine”

Experiments:
Experiment in all cases: DAPPL (digital affinity profiling via proximity ligation, sequencing); 10 mM Tris-HCl pH 7.5, 50 mM NaCl, 1 mM DTT, 4% glycerol, room temperature, 30 min; GST-TFs on glutathione beads, 16-mer random dsDNA library, 0.1% formaldehyde crosslink after washing; high values mean tight binding
FLI1 = biological target: T1, FLI1 (Homo sapiens, UniProt Q01543 1-452); details: protein: recombinant; tags: N-terminal GST; dsDNA, one strand shown
T1 sequence: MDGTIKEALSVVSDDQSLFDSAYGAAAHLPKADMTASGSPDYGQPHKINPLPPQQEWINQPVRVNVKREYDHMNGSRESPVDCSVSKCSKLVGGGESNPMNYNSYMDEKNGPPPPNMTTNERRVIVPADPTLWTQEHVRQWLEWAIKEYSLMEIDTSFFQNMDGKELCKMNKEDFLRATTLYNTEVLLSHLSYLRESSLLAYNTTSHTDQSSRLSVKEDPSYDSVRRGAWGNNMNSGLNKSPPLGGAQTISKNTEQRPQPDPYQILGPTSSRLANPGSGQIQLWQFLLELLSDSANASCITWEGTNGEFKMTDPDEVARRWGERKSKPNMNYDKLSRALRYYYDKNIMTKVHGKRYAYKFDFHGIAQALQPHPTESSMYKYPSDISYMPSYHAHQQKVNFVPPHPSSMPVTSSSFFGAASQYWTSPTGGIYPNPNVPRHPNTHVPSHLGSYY
Method in brief: (§1)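 Binding signal is given per hexamer as its read frequency for a factor divided by its frequency in the tag-only sample. GST-fused human transcription factors were expressed in yeast, captured on glutathione beads, barcoded with DNA and pooled with that sample, then incubated with 200 nmole of a 16-mer random double-stranded DNA library in Tris/NaCl/DTT/glycerol buffer for 30 min at room temperature. The pools were then washed, crosslinked, proximity-ligated, amplified by PCR and sequenced on an Illumina NextSeq500.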

ELK1 = biological target: T2, ELK1 (Homo sapiens, UniProt P19419 1-428); details: protein: recombinant; tags: N-terminal GST; dsDNA, one strand shown
T2 sequence: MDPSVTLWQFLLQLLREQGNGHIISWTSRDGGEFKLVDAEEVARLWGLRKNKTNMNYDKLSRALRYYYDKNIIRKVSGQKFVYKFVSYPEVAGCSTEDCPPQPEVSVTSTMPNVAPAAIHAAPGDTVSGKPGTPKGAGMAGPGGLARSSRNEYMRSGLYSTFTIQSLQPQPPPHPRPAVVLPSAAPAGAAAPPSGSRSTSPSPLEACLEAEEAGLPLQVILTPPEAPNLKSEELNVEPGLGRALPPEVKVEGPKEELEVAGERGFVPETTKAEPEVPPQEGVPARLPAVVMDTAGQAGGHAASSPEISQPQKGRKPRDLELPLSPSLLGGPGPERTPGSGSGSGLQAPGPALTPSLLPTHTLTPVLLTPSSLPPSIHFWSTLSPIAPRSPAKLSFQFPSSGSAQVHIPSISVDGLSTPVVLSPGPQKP
Method in brief: as §1

GABPA = biological target: T3, GABPA (Homo sapiens, UniProt Q06546 1-454); details: protein: recombinant; tags: N-terminal GST; dsDNA, one strand shown
T3 sequence: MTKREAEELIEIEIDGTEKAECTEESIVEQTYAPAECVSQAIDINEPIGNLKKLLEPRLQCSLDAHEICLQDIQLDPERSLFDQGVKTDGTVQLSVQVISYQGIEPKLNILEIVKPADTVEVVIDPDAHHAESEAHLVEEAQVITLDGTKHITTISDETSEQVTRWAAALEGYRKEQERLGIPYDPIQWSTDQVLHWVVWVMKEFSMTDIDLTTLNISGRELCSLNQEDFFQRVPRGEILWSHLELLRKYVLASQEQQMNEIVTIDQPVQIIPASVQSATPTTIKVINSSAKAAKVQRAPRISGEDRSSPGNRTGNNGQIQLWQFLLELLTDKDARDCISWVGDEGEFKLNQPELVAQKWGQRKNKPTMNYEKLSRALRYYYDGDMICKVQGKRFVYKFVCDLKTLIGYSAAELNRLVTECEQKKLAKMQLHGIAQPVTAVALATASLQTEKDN
Method in brief: as §1

ERG = biological target: T4, ERG (Homo sapiens, UniProt P11308 1-479); details: protein: recombinant; tags: N-terminal GST; dsDNA, one strand shown
T4 sequence: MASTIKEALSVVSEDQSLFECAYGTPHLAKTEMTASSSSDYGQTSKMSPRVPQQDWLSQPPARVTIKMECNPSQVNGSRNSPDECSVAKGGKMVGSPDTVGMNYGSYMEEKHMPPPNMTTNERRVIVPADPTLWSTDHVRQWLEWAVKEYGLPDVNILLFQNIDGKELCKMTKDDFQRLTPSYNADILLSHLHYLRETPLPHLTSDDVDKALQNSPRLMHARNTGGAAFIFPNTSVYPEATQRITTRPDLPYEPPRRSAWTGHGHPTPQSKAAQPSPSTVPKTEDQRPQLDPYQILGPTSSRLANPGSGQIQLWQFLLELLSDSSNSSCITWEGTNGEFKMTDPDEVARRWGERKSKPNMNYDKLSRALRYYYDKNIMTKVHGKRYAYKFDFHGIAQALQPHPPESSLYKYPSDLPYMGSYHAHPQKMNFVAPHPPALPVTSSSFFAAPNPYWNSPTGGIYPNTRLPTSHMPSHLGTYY
Method in brief: as §1

ELF1 = ELF1 (Homo sapiens, UniProt P32519 1-619); details: protein: recombinant; tags: N-terminal GST; dsDNA, one strand shown
Chain of ELF1 (P32519 whole entry): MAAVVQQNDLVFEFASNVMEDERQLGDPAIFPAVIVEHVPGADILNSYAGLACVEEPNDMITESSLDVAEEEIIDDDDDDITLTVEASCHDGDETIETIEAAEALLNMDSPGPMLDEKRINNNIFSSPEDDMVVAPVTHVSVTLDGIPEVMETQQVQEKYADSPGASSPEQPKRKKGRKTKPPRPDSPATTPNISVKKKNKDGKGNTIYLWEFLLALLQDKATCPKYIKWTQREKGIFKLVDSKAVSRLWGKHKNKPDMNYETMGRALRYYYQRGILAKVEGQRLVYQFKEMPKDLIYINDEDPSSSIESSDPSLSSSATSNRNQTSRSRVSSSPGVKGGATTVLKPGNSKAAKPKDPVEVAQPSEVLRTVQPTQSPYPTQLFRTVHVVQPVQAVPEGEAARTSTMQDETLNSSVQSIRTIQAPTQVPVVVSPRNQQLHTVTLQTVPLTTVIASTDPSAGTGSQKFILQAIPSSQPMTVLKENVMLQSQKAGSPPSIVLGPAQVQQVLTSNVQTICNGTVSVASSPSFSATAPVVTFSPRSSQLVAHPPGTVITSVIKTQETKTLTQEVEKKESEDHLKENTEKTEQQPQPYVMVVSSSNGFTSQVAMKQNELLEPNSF
Method in brief: as §1

EHF = biological target: T5, EHF (Homo sapiens, UniProt Q9NZC4 1-300); details: protein: recombinant; tags: N-terminal GST; dsDNA, one strand shown
T5 sequence: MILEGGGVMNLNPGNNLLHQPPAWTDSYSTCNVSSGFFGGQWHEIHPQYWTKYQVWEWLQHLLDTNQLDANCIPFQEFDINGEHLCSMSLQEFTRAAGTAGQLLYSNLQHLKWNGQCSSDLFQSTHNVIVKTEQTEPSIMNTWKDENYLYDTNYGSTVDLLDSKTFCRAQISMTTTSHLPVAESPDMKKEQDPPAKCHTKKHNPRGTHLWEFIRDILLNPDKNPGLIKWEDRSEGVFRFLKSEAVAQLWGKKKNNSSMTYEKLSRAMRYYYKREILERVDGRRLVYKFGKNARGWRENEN
Method in brief: as §1

SPIB = SPIB (Homo sapiens, UniProt Q01892 1-262); details: protein: recombinant; tags: N-terminal GST; dsDNA, one strand shown
Chain of SPIB (Q01892 whole entry): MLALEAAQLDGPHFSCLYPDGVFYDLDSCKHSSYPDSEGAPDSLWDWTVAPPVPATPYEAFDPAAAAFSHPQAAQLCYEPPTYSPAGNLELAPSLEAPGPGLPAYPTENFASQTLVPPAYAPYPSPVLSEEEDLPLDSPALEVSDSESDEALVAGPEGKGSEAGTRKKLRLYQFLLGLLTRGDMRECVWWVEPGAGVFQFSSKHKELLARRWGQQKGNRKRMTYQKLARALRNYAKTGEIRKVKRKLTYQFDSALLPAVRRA
Method in brief: as §1

ELK3 = biological target: T6, ELK3 (Homo sapiens, UniProt P41970 1-407); details: protein: recombinant; tags: N-terminal GST; dsDNA, one strand shown
T6 sequence: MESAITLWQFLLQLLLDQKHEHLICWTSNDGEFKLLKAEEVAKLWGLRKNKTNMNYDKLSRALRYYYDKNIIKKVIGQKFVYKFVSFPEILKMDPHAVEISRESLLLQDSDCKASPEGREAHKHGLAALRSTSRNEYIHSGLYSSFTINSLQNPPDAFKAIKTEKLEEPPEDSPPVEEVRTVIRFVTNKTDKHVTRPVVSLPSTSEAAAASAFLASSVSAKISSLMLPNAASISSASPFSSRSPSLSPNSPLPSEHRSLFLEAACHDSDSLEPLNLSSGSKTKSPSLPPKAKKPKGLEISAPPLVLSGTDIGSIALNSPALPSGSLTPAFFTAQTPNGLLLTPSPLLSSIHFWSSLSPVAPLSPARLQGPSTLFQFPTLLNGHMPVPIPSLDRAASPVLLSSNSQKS
Method in brief: as §1

FEV = biological target: T7, FEV (Homo sapiens, UniProt Q99581 1-238); details: protein: recombinant; tags: N-terminal GST; dsDNA, one strand shown
T7 sequence: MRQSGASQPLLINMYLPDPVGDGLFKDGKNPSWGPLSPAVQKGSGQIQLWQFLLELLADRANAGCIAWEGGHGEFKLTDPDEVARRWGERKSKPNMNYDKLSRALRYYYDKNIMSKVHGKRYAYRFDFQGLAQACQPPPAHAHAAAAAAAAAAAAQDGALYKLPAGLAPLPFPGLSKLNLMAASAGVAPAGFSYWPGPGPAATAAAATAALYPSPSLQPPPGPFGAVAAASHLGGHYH
Method in brief: as §1

ETV5 = ETV5 (Homo sapiens, UniProt P41161 1-510); details: protein: recombinant; tags: N-terminal GST; dsDNA, one strand shown
Chain of ETV5 (P41161 whole entry): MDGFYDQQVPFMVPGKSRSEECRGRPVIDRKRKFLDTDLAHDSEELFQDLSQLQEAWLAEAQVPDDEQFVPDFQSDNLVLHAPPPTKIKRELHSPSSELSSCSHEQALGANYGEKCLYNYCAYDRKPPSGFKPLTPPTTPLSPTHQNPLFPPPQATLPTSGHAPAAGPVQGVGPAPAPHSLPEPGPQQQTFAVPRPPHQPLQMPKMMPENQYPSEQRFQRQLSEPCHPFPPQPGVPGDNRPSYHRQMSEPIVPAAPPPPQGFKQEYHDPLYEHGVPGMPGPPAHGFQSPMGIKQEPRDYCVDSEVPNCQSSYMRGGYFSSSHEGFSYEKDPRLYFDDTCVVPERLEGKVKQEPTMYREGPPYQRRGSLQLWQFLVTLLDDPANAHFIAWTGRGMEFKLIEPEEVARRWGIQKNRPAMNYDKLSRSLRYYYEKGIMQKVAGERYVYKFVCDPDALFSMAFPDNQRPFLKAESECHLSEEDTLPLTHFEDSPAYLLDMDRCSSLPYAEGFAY
Method in brief: as §1

HSF1 = HSF1 (Homo sapiens, UniProt Q00613 1-529); details: protein: recombinant; tags: N-terminal GST; chain copies: 3; dsDNA, one strand shown
Chain of HSF1 (Q00613 whole entry): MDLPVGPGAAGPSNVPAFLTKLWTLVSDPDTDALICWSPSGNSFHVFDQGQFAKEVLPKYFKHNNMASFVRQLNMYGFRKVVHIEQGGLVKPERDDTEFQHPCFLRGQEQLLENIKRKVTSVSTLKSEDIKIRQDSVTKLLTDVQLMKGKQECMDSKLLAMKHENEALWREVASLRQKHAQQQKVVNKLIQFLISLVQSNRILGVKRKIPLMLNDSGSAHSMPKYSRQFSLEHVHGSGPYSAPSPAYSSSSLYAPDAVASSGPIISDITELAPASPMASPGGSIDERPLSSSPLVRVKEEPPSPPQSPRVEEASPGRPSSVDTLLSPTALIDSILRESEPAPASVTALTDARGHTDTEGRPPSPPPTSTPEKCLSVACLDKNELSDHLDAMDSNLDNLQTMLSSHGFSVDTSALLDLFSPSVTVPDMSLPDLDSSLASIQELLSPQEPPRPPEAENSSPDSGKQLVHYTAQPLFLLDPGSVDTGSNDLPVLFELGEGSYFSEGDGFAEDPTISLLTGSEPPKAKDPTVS
Method in brief: as §1

SPIC = biological target: T8, SPIC (Homo sapiens, UniProt Q8N5J4 1-248); details: protein: recombinant; tags: N-terminal GST; dsDNA, one strand shown
T8 sequence: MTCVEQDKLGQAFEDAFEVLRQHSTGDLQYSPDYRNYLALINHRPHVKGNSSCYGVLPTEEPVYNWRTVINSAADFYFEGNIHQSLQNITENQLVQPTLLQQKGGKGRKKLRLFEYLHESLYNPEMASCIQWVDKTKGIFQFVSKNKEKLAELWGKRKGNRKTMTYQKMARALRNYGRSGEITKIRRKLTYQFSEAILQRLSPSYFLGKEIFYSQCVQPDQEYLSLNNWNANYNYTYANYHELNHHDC
Method in brief: as §1

ELK4 = biological target: T9, ELK4 (Homo sapiens, UniProt P28324-2 1-405); details: protein: recombinant; tags: N-terminal GST; dsDNA, one strand shown
T9 sequence: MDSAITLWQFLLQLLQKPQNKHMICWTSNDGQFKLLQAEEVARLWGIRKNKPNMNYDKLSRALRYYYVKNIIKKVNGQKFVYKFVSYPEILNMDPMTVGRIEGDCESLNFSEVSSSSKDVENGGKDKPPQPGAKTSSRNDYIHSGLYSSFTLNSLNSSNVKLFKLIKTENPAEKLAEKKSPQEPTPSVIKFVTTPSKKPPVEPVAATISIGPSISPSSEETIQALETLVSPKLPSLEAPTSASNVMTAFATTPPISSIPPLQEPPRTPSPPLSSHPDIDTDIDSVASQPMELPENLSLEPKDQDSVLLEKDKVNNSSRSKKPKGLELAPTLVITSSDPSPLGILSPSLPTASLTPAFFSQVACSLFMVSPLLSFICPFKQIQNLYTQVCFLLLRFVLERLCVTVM
Method in brief: as §1

ETV2 = biological target: T10, ETV2 (Homo sapiens, UniProt O00321 1-342); details: protein: recombinant; tags: N-terminal GST; dsDNA, one strand shown
T10 sequence: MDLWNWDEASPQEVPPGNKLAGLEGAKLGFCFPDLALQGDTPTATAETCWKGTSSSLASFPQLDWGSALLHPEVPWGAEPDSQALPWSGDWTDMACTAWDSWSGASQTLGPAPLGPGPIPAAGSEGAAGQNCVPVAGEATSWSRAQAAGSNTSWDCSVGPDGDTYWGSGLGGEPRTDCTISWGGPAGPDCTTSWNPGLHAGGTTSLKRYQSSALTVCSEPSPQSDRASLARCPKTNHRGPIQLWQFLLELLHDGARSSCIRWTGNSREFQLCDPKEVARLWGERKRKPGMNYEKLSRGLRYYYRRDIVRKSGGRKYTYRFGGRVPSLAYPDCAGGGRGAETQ
Method in brief: as §1

ELF3 = biological target: T11, ELF3 (Homo sapiens, UniProt P78545 1-371); details: protein: recombinant; tags: N-terminal GST; dsDNA, one strand shown
T11 sequence: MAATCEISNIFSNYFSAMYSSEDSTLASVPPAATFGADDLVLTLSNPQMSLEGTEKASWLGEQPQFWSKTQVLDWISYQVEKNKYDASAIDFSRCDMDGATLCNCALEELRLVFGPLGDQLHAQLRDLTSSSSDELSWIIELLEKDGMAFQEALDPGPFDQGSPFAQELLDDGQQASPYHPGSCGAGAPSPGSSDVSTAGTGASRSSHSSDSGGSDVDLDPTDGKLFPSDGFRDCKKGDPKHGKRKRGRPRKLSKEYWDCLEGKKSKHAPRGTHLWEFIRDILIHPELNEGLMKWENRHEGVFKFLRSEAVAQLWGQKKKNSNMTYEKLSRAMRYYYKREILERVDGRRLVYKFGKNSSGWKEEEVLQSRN
Method in brief: as §1

ETV1 = ETV1 (Homo sapiens, UniProt P50549 1-477); details: protein: recombinant; tags: N-terminal GST; dsDNA, one strand shown
Chain of ETV1 (P50549 whole entry): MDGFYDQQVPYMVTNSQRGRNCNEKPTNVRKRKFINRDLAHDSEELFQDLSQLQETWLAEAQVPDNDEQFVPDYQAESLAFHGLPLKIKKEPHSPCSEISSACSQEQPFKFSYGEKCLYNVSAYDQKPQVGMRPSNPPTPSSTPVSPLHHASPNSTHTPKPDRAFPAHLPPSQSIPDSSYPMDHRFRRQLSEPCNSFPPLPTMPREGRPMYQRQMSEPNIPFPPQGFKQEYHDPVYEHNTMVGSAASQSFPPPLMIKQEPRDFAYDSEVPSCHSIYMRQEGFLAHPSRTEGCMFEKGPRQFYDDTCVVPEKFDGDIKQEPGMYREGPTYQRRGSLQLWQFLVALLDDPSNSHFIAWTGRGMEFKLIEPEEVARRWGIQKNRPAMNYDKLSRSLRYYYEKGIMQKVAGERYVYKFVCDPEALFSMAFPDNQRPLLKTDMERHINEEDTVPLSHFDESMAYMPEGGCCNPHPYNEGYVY
Method in brief: as §1

For TCGCGC, which binding signal (FLI1) is on record?
Its binding signal is 1.08 fold enrichment (6-mer frequency, TF over GST control).

And the binding signal (ELK1)?
The binding signal was 1.04 fold enrichment (6-mer frequency, TF over GST control).

What about the binding signal (GABPA) of the same sequence?
The binding signal was 1.18 fold enrichment (6-mer frequency, TF over GST control).

And the binding signal (ERG)?
Its binding signal is 1.08 fold enrichment (6-mer frequency, TF over GST control).

What about the binding signal (ELF1) of the same sequence?
The binding signal was 1.07 fold enrichment (6-mer frequency, TF over GST control).

And the binding signal (EHF)?
Its binding signal is 1.13 fold enrichment (6-mer frequency, TF over GST control).

And the binding signal (SPIB)?
The binding signal was 1.08 fold enrichment (6-mer frequency, TF over GST control).

And the binding signal (ELK3)?
The binding signal was 1.03 fold enrichment (6-mer frequency, TF over GST control).

And the binding signal (FEV)?
The binding signal was 1.03 fold enrichment (6-mer frequency, TF over GST control).

What about the binding signal (ETV5) of the same sequence?
Its binding signal is 1.02 fold enrichment (6-mer frequency, TF over GST control).

And the binding signal (HSF1)?
Its binding signal is 1.1 fold enrichment (6-mer frequency, TF over GST control).

And the binding signal (SPIC)?
The binding signal was 1.25 fold enrichment (6-mer frequency, TF over GST control).

What about the binding signal (ELK4) of the same sequence?
Its binding signal is 1.03 fold enrichment (6-mer frequency, TF over GST control).

What about the binding signal (ETV2) of the same sequence?
Its binding signal is 1.08 fold enrichment (6-mer frequency, TF over GST control).

And the binding signal (ELF3)?
The binding signal was 1.05 fold enrichment (6-mer frequency, TF over GST control).

What about the binding signal (ETV1) of the same sequence?
Its binding signal is 1.13 fold enrichment (6-mer frequency, TF over GST control).
